Target: AgAbp1
Assay: SPOT peptide array binding signal intensity (averaged, normalized) (arbitrary units (background-subtracted, floor 0; scale differs between SH3 domains)); higher = stronger binding of the SH3 domain to the peptide
Procedure, shortened: (§1)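 Peptides were synthetic 15-mers on cellulose membranes, with every cysteine replaced by serine. They were incubated overnight at 4°C with GST-SH3 domains from four yeast species at 10 μg/ml in TBS-based blocking buffer. Binding signal, the replicate-averaged normalized and background-subtracted spot intensity, is in arbitrary units that differ between domains.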

Binder | SPOT peptide array binding signal intensity
SNRRPVPRRPSQPLN | 587

Target: AgBbc1
Assay: as above
Procedure, shortened: as §1

Binder | SPOT peptide array binding signal intensity
SNRRPVPRRPSQPLN | 790

Target: AgBem1-D1
Assay: as above
Procedure, shortened: as §1

Binder | SPOT peptide array binding signal intensity
SNRRPVPRRPSQPLN | 12

Target: AgBzz1-D1
Assay: as above
Procedure, shortened: as §1

Binder | SPOT peptide array binding signal intensity
SNRRPVPRRPSQPLN | 157

Target: AgBzz1-D2
Assay: as above
Procedure, shortened: as §1

Binder | SPOT peptide array binding signal intensity
SNRRPVPRRPSQPLN | 61.8

Target: AgCyk3
Assay: as above
Procedure, shortened: as §1

Binder | SPOT peptide array binding signal intensity
SNRRPVPRRPSQPLN | 7.5

Target: AgFus1
Assay: as above
Procedure, shortened: as §1

Binder | SPOT peptide array binding signal intensity
SNRRPVPRRPSQPLN | 27

Target: AgHof1
Assay: as above
Procedure, shortened: as §1

Binder | SPOT peptide array binding signal intensity
SNRRPVPRRPSQPLN | 9

Target: AgHse1
Assay: as above
Procedure, shortened: as §1

Binder | SPOT peptide array binding signal intensity
SNRRPVPRRPSQPLN | 18.2

Target: AgLsb1
Assay: as above
Procedure, shortened: as §1

Binder | SPOT peptide array binding signal intensity
SNRRPVPRRPSQPLN | 23.5

Target: AgLsb4
Assay: as above
Procedure, shortened: as §1

Binder | SPOT peptide array binding signal intensity
SNRRPVPRRPSQPLN | 3680

Target: AgMyo5
Assay: as above
Procedure, shortened: as §1

Binder | SPOT peptide array binding signal intensity
SNRRPVPRRPSQPLN | 0.25

Target: AgNbp2
Assay: as above
Procedure, shortened: as §1

Binder | SPOT peptide array binding signal intensity
SNRRPVPRRPSQPLN | 1230

Target: AgRvs167
Assay: as above
Procedure, shortened: as §1

Binder | SPOT peptide array binding signal intensity
SNRRPVPRRPSQPLN | 64.1

Target: AgSho1
Assay: as above
Procedure, shortened: as §1

Binder | SPOT peptide array binding signal intensity
SNRRPVPRRPSQPLN | 5.75

Target: AgSla1-D1-D2
Assay: as above
Procedure, shortened: as §1

Binder | SPOT peptide array binding signal intensity
SNRRPVPRRPSQPLN | ≤ 0

Target: AgSla1-D3
Assay: as above
Procedure, shortened: as §1

Binder | SPOT peptide array binding signal intensity
SNRRPVPRRPSQPLN | 3

Target: CaAbp1-D1
Assay: as above
Procedure, shortened: as §1

Binder | SPOT peptide array binding signal intensity
SNRRPVPRRPSQPLN | 328

Target: CaAbp1-D2
Assay: as above
Procedure, shortened: as §1

Binder | SPOT peptide array binding signal intensity
SNRRPVPRRPSQPLN | 574

Target: CaBbc1
Assay: as above
Procedure, shortened: as §1

Binder | SPOT peptide array binding signal intensity
SNRRPVPRRPSQPLN | 1250

Target: CaBem1-D1
Assay: as above
Procedure, shortened: as §1

Binder | SPOT peptide array binding signal intensity
SNRRPVPRRPSQPLN | 135

Target: CaBzz1-D1
Assay: as above
Procedure, shortened: as §1

Binder | SPOT peptide array binding signal intensity
SNRRPVPRRPSQPLN | 380

Target: CaBzz1-D2
Assay: as above
Procedure, shortened: as §1

Binder | SPOT peptide array binding signal intensity
SNRRPVPRRPSQPLN | 153

Target: CaCyk3
Assay: as above
Procedure, shortened: as §1

Binder | SPOT peptide array binding signal intensity
SNRRPVPRRPSQPLN | 464

Target: CaFus1
Assay: as above
Procedure, shortened: as §1

Binder | SPOT peptide array binding signal intensity
SNRRPVPRRPSQPLN | 111

Target: CaHof1
Assay: as above
Procedure, shortened: as §1

Binder | SPOT peptide array binding signal intensity
SNRRPVPRRPSQPLN | ≤ 0

Target: CaHse1
Assay: as above
Procedure, shortened: as §1

Binder | SPOT peptide array binding signal intensity
SNRRPVPRRPSQPLN | 20.5

Target: CaLsb1
Assay: as above
Procedure, shortened: as §1

Binder | SPOT peptide array binding signal intensity
SNRRPVPRRPSQPLN | 2

Target: CaLsb4
Assay: as above
Procedure, shortened: as §1

Binder | SPOT peptide array binding signal intensity
SNRRPVPRRPSQPLN | 4120

Target: CaMyo5
Assay: as above
Procedure, shortened: as §1

Binder | SPOT peptide array binding signal intensity
SNRRPVPRRPSQPLN | 2.75

Target: CaNbp2
Assay: as above
Procedure, shortened: as §1

Binder | SPOT peptide array binding signal intensity
SNRRPVPRRPSQPLN | 1960

Target: CaRvs167
Assay: as above
Procedure, shortened: as §1

Binder | SPOT peptide array binding signal intensity
SNRRPVPRRPSQPLN | 303

Target: CaRvs167-3
Assay: as above
Procedure, shortened: as §1

Binder | SPOT peptide array binding signal intensity
SNRRPVPRRPSQPLN | 3.5

Target: CaSho1
Assay: as above
Procedure, shortened: as §1

Binder | SPOT peptide array binding signal intensity
SNRRPVPRRPSQPLN | ≤ 0

Target: CaSla1-D1-D2
Assay: as above
Procedure, shortened: as §1

Binder | SPOT peptide array binding signal intensity
SNRRPVPRRPSQPLN | 1570

Target: CaSla1-D3
Assay: as above
Procedure, shortened: as §1

Binder | SPOT peptide array binding signal intensity
SNRRPVPRRPSQPLN | 14.2

Target: ScAbp1
Assay: as above
Procedure, shortened: as §1

Binder | SPOT peptide array binding signal intensity
SNRRPVPRRPSQPLN | 306

Target: ScBbc1
Assay: as above
Procedure, shortened: as §1

Binder | SPOT peptide array binding signal intensity
SNRRPVPRRPSQPLN | 478

Target: ScBem1-D1
Assay: as above
Procedure, shortened: as §1

Binder | SPOT peptide array binding signal intensity
SNRRPVPRRPSQPLN | 22

Target: ScBzz1-D1
Assay: as above
Procedure, shortened: as §1

Binder | SPOT peptide array binding signal intensity
SNRRPVPRRPSQPLN | 11.5

Target: ScBzz1-D2
Assay: as above
Procedure, shortened: as §1

Binder | SPOT peptide array binding signal intensity
SNRRPVPRRPSQPLN | 36.5

Target: ScCyk3
Assay: as above
Procedure, shortened: as §1

Binder | SPOT peptide array binding signal intensity
SNRRPVPRRPSQPLN | 17

Target: ScFus1
Assay: as above
Procedure, shortened: as §1

Binder | SPOT peptide array binding signal intensity
SNRRPVPRRPSQPLN | 56.8

Target: ScHof1
Assay: as above
Procedure, shortened: as §1

Binder | SPOT peptide array binding signal intensity
SNRRPVPRRPSQPLN | ≤ 0

Target: ScHse1
Assay: as above
Procedure, shortened: as §1

Binder | SPOT peptide array binding signal intensity
SNRRPVPRRPSQPLN | 639

Target: ScLsb1
Assay: as above
Procedure, shortened: as §1

Binder | SPOT peptide array binding signal intensity
SNRRPVPRRPSQPLN | 425

Target: ScLsb2
Assay: as above
Procedure, shortened: as §1

Binder | SPOT peptide array binding signal intensity
SNRRPVPRRPSQPLN | 8.5

Target: ScLsb3
Assay: as above
Procedure, shortened: as §1

Binder | SPOT peptide array binding signal intensity
SNRRPVPRRPSQPLN | 6520

Target: ScLsb4
Assay: as above
Procedure, shortened: as §1

Binder | SPOT peptide array binding signal intensity
SNRRPVPRRPSQPLN | 1140

Target: ScMyo3
Assay: as above
Procedure, shortened: as §1

Binder | SPOT peptide array binding signal intensity
SNRRPVPRRPSQPLN | 4.75

Target: ScMyo5
Assay: as above
Procedure, shortened: as §1

Binder | SPOT peptide array binding signal intensity
SNRRPVPRRPSQPLN | 2.75

Target: ScNbp2
Assay: as above
Procedure, shortened: as §1

Binder | SPOT peptide array binding signal intensity
SNRRPVPRRPSQPLN | 2500

Target: ScPex13
Assay: as above
Procedure, shortened: as §1

Binder | SPOT peptide array binding signal intensity
SNRRPVPRRPSQPLN | 377

Target: ScRvs167
Assay: as above
Procedure, shortened: as §1

Binder | SPOT peptide array binding signal intensity
SNRRPVPRRPSQPLN | 2630

Target: ScSho1
Assay: as above
Procedure, shortened: as §1

Binder | SPOT peptide array binding signal intensity
SNRRPVPRRPSQPLN | 83

Target: ScSla1-D1-D2
Assay: as above
Procedure, shortened: as §1

Binder | SPOT peptide array binding signal intensity
SNRRPVPRRPSQPLN | 2640

Target: ScSla1-D3
Assay: as above
Procedure, shortened: as §1

Binder | SPOT peptide array binding signal intensity
SNRRPVPRRPSQPLN | 66.1

Target: SpAbp1-D1
Assay: as above
Procedure, shortened: as §1

Binder | SPOT peptide array binding signal intensity
SNRRPVPRRPSQPLN | 352

Target: SpBbc1
Assay: as above
Procedure, shortened: as §1

Binder | SPOT peptide array binding signal intensity
SNRRPVPRRPSQPLN | 472

Target: SpBzz1-D1
Assay: as above
Procedure, shortened: as §1

Binder | SPOT peptide array binding signal intensity
SNRRPVPRRPSQPLN | 500

Target: SpBzz1-D2
Assay: as above
Procedure, shortened: as §1

Binder | SPOT peptide array binding signal intensity
SNRRPVPRRPSQPLN | 0.75

Target: SpCyk3
Assay: as above
Procedure, shortened: as §1

Binder | SPOT peptide array binding signal intensity
SNRRPVPRRPSQPLN | 6

Target: SpHof1
Assay: as above
Procedure, shortened: as §1

Binder | SPOT peptide array binding signal intensity
SNRRPVPRRPSQPLN | 245

Target: SpHof1-2
Assay: as above
Procedure, shortened: as §1

Binder | SPOT peptide array binding signal intensity
SNRRPVPRRPSQPLN | 204

Target: SpHof1-3
Assay: as above
Procedure, shortened: as §1

Binder | SPOT peptide array binding signal intensity
SNRRPVPRRPSQPLN | 302

Target: SpHse1
Assay: as above
Procedure, shortened: as §1

Binder | SPOT peptide array binding signal intensity
SNRRPVPRRPSQPLN | 91.5

Target: SpLsb1
Assay: as above
Procedure, shortened: as §1

Binder | SPOT peptide array binding signal intensity
SNRRPVPRRPSQPLN | 96

Target: SpLsb4
Assay: as above
Procedure, shortened: as §1

Binder | SPOT peptide array binding signal intensity
SNRRPVPRRPSQPLN | 2870

Target: SpMyo1
Assay: as above
Procedure, shortened: as §1

Binder | SPOT peptide array binding signal intensity
SNRRPVPRRPSQPLN | 73.1

Target: SpNbp2
Assay: as above
Procedure, shortened: as §1

Binder | SPOT peptide array binding signal intensity
SNRRPVPRRPSQPLN | 21.5

Target: SpPex13
Assay: as above
Procedure, shortened: as §1

Binder | SPOT peptide array binding signal intensity
SNRRPVPRRPSQPLN | 4

Target: SpRvs167
Assay: as above
Procedure, shortened: as §1

Binder | SPOT peptide array binding signal intensity
SNRRPVPRRPSQPLN | 1830

Target: SpSla1-D1-D2
Assay: as above
Procedure, shortened: as §1

Binder | SPOT peptide array binding signal intensity
SNRRPVPRRPSQPLN | 21

Target: SpSla1-D3
Assay: as above
Procedure, shortened: as §1

Binder | SPOT peptide array binding signal intensity
SNRRPVPRRPSQPLN | 0.5

Reference: the supplement of paper PMC4466140
